We go through five molecules from PubChem BioAssay.

The source made the active and inactive calls.

In test [1] the test system is Plasmodium falciparum Sir2 (PF13_0152, Sir2A). Nature of the test: pfSir2 binders on small-molecule microarrays, primary screen, biochemical, small-molecule microarray, 635 nm fluorescence (AID 1098).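 Note: score merges spot fluorescence intensity with its signal-to-noise ratio.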 The following applies: small-molecule microarray binding, fluorescence 635 nm; higher = more signal.
Test [2] is described as follows: small-molecule microarray binders of probe aDKK1, primary screen, biochemical, biotinylated probe, 635/667 nm fluorescence (AID 1099).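 Note: score merges 667nm spot fluorescence with signal to noise across triplicate slides.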 The following applies: higher = more signal.
Test [3] in a line: small-molecule microarray binders of probe aCHRDL2, primary screen, biochemical, biotinylated probe, 635/667 nm fluorescence (AID 1100). The settings on record: higher = more signal.
The nature of test [4]: splicing luciferase reporter signal modulators, primary screen, spliceosome inhibition project, cell-based, HEK293, splice +/- reporter (AID 1101).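 Note: HEK293 cells carrying a splicing-competent luciferase reporter gene; test concentration not given here.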 The following applies: luminescence, 24 h, higher = more signal, called active from +8 up or from −8 down. A general note: Reporter assays use an easily measured gene product as a stand-in for the process of interest.
The target in test [5] is Fibroblast growth factor 10 (Homo sapiens) (UniProt O15520). The test can be described thus: FGF10 binders on small-molecule microarrays, primary screen, biochemical, small-molecule microarray, 635 nm fluorescence (AID 1102). The following applies: FGF10 binding, fluorescence 635 nm, higher = more signal.
In test [6] the test system is glycogen synthase kinase-3 (GSK3A per assay name; protocol says GSK3B). The test can be described thus: GSK3 binders on small-molecule microarrays, primary screen, biochemical, small-molecule microarray, 635 nm fluorescence, GSK3A (AID 1103). Note: the record names both GSK3A and GSK3B. The following applies: small-molecule microarray binding, fluorescence 635 nm; higher = more signal.
The target in test [7] is Epidermal growth factor receptor (Homo sapiens) (UniProt P00533). Nature of the test: EGFR binders on small-molecule microarrays, primary screen, biochemical, small-molecule microarray, 635 nm fluorescence (AID 1104).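 Note: score merges 667 nm emission intensity with spot signal to noise over triplicate slides.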 The settings on record: EGFR binding, higher = more signal.
The target of test [8] is Follistatin-related protein 3 (Homo sapiens) (UniProt O95633). Nature of the test: FSTL3 binders on small-molecule microarrays, primary screen, biochemical, small-molecule microarray, 635 nm fluorescence (AID 1105).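 Note: score merges emission near 667 nm and signal to noise per printed spot across three slides.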 The settings on record: FSTL3 binding, higher = more signal.
Test [9] has as its target Dickkopf-related protein 1 (Homo sapiens) (UniProt O94907). The test can be described thus: DKK1 binders on small-molecule microarrays, primary screen, biochemical, small-molecule microarray, 635 nm fluorescence scan (AID 1106).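 Note: score merges emission near 667 nm with signal to noise over three replicate slides.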 The settings on record: DKK1 binding, higher = more signal.
Test [10] deals with Inhibin beta A chain (activin A). The test can be described thus: INHBA (activin A) binders on microarrays, primary screen, biochemical, small-molecule microarray, 635 nm fluorescence scan (AID 1107).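 Note: mouse activin A protein probed at 4.33 µg/mL on printed slides; score merges bound-protein fluorescence near 667 nm with spot signal-to-noise.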 The following applies: small-molecule microarray binding, higher = more signal.
Test [11] concerns Human papillomavirus type 1a protein E7 (residues 44-93). Nature of the test: HPV1a E7 fragment binders on microarrays, primary screen, biochemical, small-molecule microarray, residues 44-93, 635 nm fluorescence (AID 1108).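 Note: E7 fragment applied at 1 µg/mL in TBST for 1 h at 4 C; score combines spot fluorescence with its signal to noise ratio.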 The following applies: small-molecule microarray binding, fluorescence 635 nm; higher = more signal.
A short description of test [12]: modulators of HCV replicon luciferase signal, primary screen, HCV replication inhibitor project, Huh7 cells, luciferase reporter (AID 1109).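 Note: huh7 hepatoma cells harbouring a luciferase neomycin HCV replicon reporter; luciferase luminescence as measure of HCV replicon replication; test concentration not given here.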 The settings on record: 48 h, higher = more signal.
Test [13] concerns the target Left-right determination factor 2 (Homo sapiens) (UniProt O00292). Nature of the test: LEFTY2 binders on small-molecule microarrays, primary screen, biochemical, small-molecule microarray, 635 nm fluorescence scan (AID 1110). The following applies: LEFTY2 binding, higher = more signal.
Test [14] deals with Calmodulin-1 (Homo sapiens) (UniProt P0DP23). The test can be described thus: CALM1 binders on microarrays, EGTA buffer, profiling panel, biochemical, small-molecule microarray, Cy5-labelled CALM1 (AID 1111).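 Note: labelled calmodulin applied in Tris saline Tween buffer holding calcium plus EGTA and DTT.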 The settings on record: Cy5-CALM1 binding fluorescence, higher = more signal.
For test [15] the target is unchanged. Nature of the test: calcium-bound CALM1 binders on microarrays, profiling panel, artefact control for SMM control-protein annotation, biochemical, small-molecule microarray, Cy5-labelled CALM1, plus calcium (AID 1112).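 Note: score merges spot fluorescence with signal to noise from triplicate slides.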 The following applies: Cy5-CALM1 binding fluorescence, higher = more signal.
Test [16] can be described thus: small-molecule microarray binders of probe aWnt5a, primary screen, biochemical, biotinylated probe, 635/667 nm fluorescence (AID 1113).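 Note: score merges 667 nm fluorescence intensity with signal-to-noise per printed feature.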 The settings on record: higher = more signal.
Test [17] in a line: small-molecule microarray binders of probe aShh, primary screen, biochemical, biotinylated probe, 635/667 nm fluorescence (AID 1114).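 Note: probe is biotin-labelled aShh protein from a stem cell growth factor screen; measures binding of labelled protein to compounds printed on the slide; score merges feature fluorescence at 667 nm with signal-to-noise.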 The settings on record: higher = more signal.
Test [18] is described as follows: small-molecule microarray binders of probe aNog, primary screen, biochemical, biotinylated probe, 635/667 nm fluorescence (AID 1115).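 Note: probe is biotinylated aNog protein used at 0.15 µg/mL for 1 h at 4 C; z-score combines 667 nm fluorescence of each spot with its signal to noise.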 The settings on record: higher = more signal.
The target in test [19] is Torsin-1A-interacting protein 1 (Homo sapiens) (UniProt Q5JTV8). The test can be described thus: LAP1 binders from COS7 cell lysate, primary screen, small-molecule microarray, 635/667 nm fluorescence (AID 1116). The settings on record: COS7-hLAP1 lysate binding, 635 nm fluorescence, higher = more signal.
Test [20] deals with Alpha-bungarotoxin (Bungarus multicinctus) (UniProt P60615). The test can be described thus: alpha-bungarotoxin binders on microarray, profiling panel, artefact control for SMM control protein annotation, biochemical, small-molecule microarray, Alexa647 label, 635/667 nm fluorescence (AID 1117). The following applies: alpha-BTX-A647 binding fluorescence, higher = more signal.
Alpha-bungarotoxin (Bungarus multicinctus), sequence (P60615 whole entry, looked up): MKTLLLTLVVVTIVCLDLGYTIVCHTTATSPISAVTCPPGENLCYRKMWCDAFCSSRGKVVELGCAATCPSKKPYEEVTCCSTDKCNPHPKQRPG

Dickkopf-related protein 1 (Homo sapiens), sequence (O94907 whole entry, looked up): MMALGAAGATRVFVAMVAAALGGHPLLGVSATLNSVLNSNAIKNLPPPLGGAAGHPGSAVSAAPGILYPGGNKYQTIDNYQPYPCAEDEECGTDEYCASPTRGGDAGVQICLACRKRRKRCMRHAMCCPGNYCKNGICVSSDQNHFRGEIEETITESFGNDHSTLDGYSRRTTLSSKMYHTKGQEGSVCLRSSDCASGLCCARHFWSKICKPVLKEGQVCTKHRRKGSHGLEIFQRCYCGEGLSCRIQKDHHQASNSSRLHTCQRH
Torsin-1A-interacting protein 1 (Homo sapiens), sequence (Q5JTV8 whole entry, looked up): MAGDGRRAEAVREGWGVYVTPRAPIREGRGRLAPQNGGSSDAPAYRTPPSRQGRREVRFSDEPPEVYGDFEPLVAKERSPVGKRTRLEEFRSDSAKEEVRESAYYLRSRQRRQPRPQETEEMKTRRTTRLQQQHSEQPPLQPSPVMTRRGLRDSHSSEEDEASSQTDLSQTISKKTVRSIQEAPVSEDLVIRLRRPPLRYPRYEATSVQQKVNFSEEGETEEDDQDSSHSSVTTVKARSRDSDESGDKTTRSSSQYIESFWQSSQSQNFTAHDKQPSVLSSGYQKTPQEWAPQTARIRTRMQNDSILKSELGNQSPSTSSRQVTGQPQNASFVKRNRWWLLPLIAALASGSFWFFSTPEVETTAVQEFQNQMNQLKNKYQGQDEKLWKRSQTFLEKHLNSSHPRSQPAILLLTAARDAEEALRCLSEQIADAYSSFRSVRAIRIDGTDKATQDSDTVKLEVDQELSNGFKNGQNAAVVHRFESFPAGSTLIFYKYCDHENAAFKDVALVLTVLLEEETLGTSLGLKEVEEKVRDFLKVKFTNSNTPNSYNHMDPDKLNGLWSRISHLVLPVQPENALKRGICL
Fibroblast growth factor 10 (Homo sapiens), sequence (O15520 whole entry, looked up): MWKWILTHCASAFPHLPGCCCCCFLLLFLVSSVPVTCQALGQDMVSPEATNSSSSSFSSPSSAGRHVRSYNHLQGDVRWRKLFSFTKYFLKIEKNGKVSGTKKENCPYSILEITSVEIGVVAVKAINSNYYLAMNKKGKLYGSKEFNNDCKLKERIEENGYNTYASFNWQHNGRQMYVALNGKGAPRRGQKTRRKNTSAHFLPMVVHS
Epidermal growth factor receptor (Homo sapiens), sequence (P00533 whole entry, looked up): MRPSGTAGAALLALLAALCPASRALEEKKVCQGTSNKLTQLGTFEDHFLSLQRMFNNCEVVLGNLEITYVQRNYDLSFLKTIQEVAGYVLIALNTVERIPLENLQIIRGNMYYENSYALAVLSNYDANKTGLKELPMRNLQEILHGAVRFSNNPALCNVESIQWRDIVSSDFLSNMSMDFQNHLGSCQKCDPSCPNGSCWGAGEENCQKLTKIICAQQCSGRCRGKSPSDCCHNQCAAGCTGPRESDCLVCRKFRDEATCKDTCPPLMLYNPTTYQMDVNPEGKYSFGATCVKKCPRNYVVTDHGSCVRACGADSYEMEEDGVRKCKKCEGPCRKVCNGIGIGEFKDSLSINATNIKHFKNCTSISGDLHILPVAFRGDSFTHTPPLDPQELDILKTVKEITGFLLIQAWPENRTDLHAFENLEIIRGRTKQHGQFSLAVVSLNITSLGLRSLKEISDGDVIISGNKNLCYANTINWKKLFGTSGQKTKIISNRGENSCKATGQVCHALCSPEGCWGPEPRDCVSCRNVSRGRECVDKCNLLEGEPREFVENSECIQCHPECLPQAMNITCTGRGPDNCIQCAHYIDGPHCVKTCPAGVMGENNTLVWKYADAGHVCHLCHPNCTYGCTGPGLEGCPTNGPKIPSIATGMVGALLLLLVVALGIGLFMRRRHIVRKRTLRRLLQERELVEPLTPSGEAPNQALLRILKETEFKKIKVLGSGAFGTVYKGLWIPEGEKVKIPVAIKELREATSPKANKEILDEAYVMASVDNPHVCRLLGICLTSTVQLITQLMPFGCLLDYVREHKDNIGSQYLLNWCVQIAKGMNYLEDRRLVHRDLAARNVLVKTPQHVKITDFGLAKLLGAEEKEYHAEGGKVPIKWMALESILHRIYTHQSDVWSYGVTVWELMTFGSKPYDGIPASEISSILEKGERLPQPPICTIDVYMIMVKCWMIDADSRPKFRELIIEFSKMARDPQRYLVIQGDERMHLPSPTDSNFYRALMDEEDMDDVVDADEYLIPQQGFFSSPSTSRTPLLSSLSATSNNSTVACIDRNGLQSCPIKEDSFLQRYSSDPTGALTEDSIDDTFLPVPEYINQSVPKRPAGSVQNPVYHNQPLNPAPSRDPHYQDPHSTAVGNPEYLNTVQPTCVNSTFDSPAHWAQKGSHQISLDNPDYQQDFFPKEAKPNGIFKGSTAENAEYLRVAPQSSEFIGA
Left-right determination factor 2 (Homo sapiens), sequence (O00292 whole entry, looked up): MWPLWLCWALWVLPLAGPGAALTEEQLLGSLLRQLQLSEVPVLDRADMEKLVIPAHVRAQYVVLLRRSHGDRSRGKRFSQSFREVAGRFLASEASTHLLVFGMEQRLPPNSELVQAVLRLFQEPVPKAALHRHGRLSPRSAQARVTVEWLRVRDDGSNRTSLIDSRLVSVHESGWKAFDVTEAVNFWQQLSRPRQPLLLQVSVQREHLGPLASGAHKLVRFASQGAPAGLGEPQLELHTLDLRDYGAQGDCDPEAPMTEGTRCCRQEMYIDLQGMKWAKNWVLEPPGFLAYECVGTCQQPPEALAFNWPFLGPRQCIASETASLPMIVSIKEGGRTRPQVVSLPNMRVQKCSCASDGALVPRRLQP
Follistatin-related protein 3 (Homo sapiens), sequence (O95633 whole entry, looked up): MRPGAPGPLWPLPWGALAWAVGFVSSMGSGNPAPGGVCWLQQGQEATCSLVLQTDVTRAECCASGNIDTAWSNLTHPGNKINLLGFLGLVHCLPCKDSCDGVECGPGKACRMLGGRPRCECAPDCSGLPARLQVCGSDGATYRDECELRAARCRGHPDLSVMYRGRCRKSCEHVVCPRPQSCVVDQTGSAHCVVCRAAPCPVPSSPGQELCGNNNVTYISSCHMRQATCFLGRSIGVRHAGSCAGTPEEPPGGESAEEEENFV

As to `CC(C)NC(=O)[C@@H]1c2ccccc2C(=O)N(Cc2cc(F)cc(C(F)(F)F)c2)[C@H]1c1ccc(CO)cc1`, the composite z-score in test [1] was 1.51; in test [2] it was 0.478; in test [3], 0.94; in test [5], -0.535; in test [6], -0.825; in test [7], -0.979. Also, the composite z-score in test [8] was -1.17; in test [9], -0.833; in test [10], -0.476; in [11], 0.719; in [13], -0.556; in test [14], 0.343. Besides, the composite z-score in test [15] was 0.916; in test [16], -0.25; in [17], -0.321; in test [18] it was 0.27; in [19], 0.0026; in [20], -0.948. The z-score is -1.05 (inactive) in [4] and 0.32 in [12].

On to `CC(C)(C)OC(=O)CC[C@@]1(C(=O)N2CCOCC2)N=C(c2ccc(OCCCO)cc2)O[C@@H]1c1ccccc1`, for which the composite z-score in test [1] was 1.12; in test [2], 1.33; in [3], 1.36; in [5], 0.728; in test [6], 0.943; in [7] it was -0.384. The composite z-score in test [8] was -0.462; in [9] it was -0.607; in test [10], 0.743; in test [11], 0.358; in [13], -0.26; in test [14], 2.08. In addition, the composite z-score in test [15] is 1.31; in test [16], -0.0403; in test [17], 0.798; in test [18], 1.4; in test [19], 3.32; in [20] it was 2.06. The z-score in [4] is -1.17 (inactive); in [12] it was -0.0126.

For `CCCCC(=C=CC[C@H](O)c1cccc(OCCO)c1)CCO`, the composite z-score is 0.674 in test [1]; -0.0104 in test [2]; 0.287 in test [3]; 0.0392 in [5]; -0.558 in test [6]; -0.932 in [7]. For the same molecule, the composite z-score in test [8] is -0.764; in test [9], -0.263; in [10], 1.07; in [11] it was -0.397; in test [13], -0.497; in [14], -0.357. Besides, the composite z-score is -0.0182 in test [15]; -0.0462 in test [16]; 0.0639 in test [17]; 0.0511 in test [18]; 0.338 in [19]; 0.629 in test [20]. For the same molecule, the z-score is -0.261 (inactive) in [4] and -1.21 in [12].

On to `C=C(COC)C(=O)CC[C@H](OC(=O)c1cccnc1)c1cccc(OCCO)c1`, for which the composite z-score in [1] is 0.935; in [2], 0.706; in test [3], 0.169; in test [5], 1.09; in test [6], 0.538; in [7], 0.041. In addition, the composite z-score in test [8] is 0.431; in test [9], 0.994; in test [10], 1.23; in test [11], -0.298; in [13] it was 0.203; in test [14], -0.638. The composite z-score was -0.282 in [15]; 0.506 in [16]; 0.841 in [17]; 0.958 in [18]; 1.49 in test [19]; -0.923 in test [20]. For the same molecule, the z-score in test [4] was -0.686 (inactive); in test [12], -0.87.

In the case of `C=C(C(=O)CC[C@@H](OC(C)=O)c1ccccc1OCCO)C(C)C`, the composite z-score is 0.967 in test [1]; -0.416 in test [2]; -0.0909 in test [3]; 1.14 in test [5]; -0.465 in test [6]; -0.847 in test [7]. For the same molecule, the composite z-score in test [8] is -0.406; in test [9] it was 0.108; in test [10], 0.959; in [11] it was -0.512; in test [13], -0.325; in [14], -0.942. Moreover, the composite z-score in [15] was -1.21; in test [16] it was -0.202; in test [17], -0.153; in test [18], -0.0783; in test [19], 0.495; in test [20], -0.175. Also, the z-score in [4] was -1.41 (inactive); in test [12], -3.88.
